Compounds with a hit are over-represented: about 1.4% of the library has one in this group of screens.
Mm-Cpn inhibitor: M. maripaludis TRiC chaperonin inhibition; purified Mm-Cpn ATPase, ADP Transcreener TR-FRET; Potency, µM (series often up to 76.9 µM), for inactives: at the top dose activity, negative = inhibition, hits mostly inhibitors; hit rate 0.031% among 330,000; active means well fitted inhibition curve with a large enough effect; inconclusive means small, poorly fitted or top-dose-only effect; further: potency means the concentration at half of the fitted maximal effect; on the % scale 0 is the no-effect control and ±100 the full control effect; nearly all actives have a fitted effect of over 80% in size
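ATPase turnover read by TR-FRET ADP competition (Eu cryptate antibody/ADP-d2, 665/590 nm): 10uM ATP final, 25nM Mm-CPN final, 30 min 37degC after 10-min compound preincubation, pH 7.4 Tris/KCl/MgCl2/DTT buffer.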
KCNH2 3.1 block: inhibitors of human KCNH2 3.1 potassium channel isoform; U2OS KCNH2 3.1, thallium flux FluxOr; stronger effect = lower value; activity change, % (tested at about 1.8 µM); hit rate 0.95% among 340,000; AID 720553;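 active means maximum activity change below -70%; inconclusive means maximum activity change from -70% to -50%; inactive means maximum activity change above -50%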;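 further: thallium influx rate constant from kinetic fluorescence after stimulation buffer; on the % scale 0 is the no-effect control and ±100 the full control effect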
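Normalized rate constant (relative to positive and negative DMSO controls) derived from a 2 min kinetic fluorescence read after stimulation; U2OS cells expressing the 3.1 isoform via virus at 1.77 x 10^8 /mL.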
Rango dissoc inh: inhibition of RanGTP-driven Rango-importin beta dissociation; Biochemical FRET Rango-importin beta, RanGTP-induced dissociation; hit rate 0.071% among 340,000; Potency, µM (highest dose often 46.1 µM), without a hit: at the highest dose activity change, negative = inhibition; O95149+P62826; further: potency means the concentration at half of the fitted maximal effect; % of control where 0% means no effect; nearly all actives have a fitted effect of over 45% in size
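Recombinant Rango FRET biosensor (EYFP–snurportin 1 IBB–cerulean CFP10) at 0.1 uM premixed with 0.25 uM importin beta in PBS, 1 mM DTT, 0.02% Tween-20, 0.1% BSA. Compound added 5 min; RanGTP-RCC1 (0.6 uM Ran, 2 mM GTP, 0.2 uM RCC1) then triggers release, read at 45 min.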
CCT chaperon mod: modulators of cytosolic chaperonin (CCT/TRiC) activity; purified chaperonin ATPase assay, HTRF ADP detection, 30 min; hit rate 0.3% among 360,000; activity change, % (no concentration beside the values), hits read low; in the data active means activity change below about -30%; further: on the % scale 0 is the no-effect control and ±100 the full control effect
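First, chaperonin was dispensed at 40 nM or 20 nM final depending on batch activity. Next, compounds were pinned at 76 uM and ATP added at 10 uM. After 30 min at 37 °C, ADP detection reagents ran 30 min at ambient temperature.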
Rango complex inh: inhibitors of Rango-importin beta complex formation | Rango CFP/YFP FRET sensor + importin beta, 45 min | Q14974 | hit rate 0.031% among 340,000 | Potency, µM (top dose mostly 92.2 µM), for inactives: at the top dose inhibition of complex formation;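 further: potency means the concentration at half of the fitted maximal effect; 0% = DMSO wells and 100% = buffer wells lacking importin beta; nearly all actives have a fitted effect of over 15% in size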
Target sequence (Q14974 whole entry, looked up): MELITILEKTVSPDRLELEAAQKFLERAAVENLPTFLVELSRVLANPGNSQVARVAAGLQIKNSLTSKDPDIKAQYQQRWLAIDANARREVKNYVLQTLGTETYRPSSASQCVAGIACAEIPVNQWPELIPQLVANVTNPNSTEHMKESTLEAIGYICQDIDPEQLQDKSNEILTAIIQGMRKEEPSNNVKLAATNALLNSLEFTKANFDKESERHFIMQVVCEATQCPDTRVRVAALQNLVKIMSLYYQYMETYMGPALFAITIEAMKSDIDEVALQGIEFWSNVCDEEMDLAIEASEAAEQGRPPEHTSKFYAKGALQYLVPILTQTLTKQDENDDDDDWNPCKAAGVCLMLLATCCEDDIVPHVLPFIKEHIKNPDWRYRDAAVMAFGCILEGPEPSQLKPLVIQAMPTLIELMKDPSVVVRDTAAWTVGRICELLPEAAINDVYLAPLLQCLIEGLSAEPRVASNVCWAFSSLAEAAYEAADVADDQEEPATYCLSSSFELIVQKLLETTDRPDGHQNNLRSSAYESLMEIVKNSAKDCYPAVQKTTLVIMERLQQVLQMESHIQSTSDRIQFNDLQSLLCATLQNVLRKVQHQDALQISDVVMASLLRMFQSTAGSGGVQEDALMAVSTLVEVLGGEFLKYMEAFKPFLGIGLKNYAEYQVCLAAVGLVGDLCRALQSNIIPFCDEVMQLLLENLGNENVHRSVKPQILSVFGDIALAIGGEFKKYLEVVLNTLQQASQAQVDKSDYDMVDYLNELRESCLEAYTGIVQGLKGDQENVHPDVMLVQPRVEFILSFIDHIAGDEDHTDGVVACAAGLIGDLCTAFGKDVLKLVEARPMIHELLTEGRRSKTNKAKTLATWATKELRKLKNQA
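FRET biosensor Rango (snurportin 1 IBB between N-terminal EYFP and C-terminal Cerulean), 50 nM in PBS/1 mM DTT/0.02% Tween-20/0.1% BSA, preincubated 5 min RT with compound; 0.125 microM importin beta added, 45 min RT, CFP/YFP FRET ratio read.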
KCNH2 WT inh: blocks the wildtype human KCNH2 potassium channel; U2OS, BacMam KCNH2, thallium flux FluxOr; stronger effect = lower value; activity change, % at 1.84 µM; hit rate 0.37% among 340,000; AID 720551;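 active means maximum activity change below -70%; inconclusive means maximum activity change between -70% and -50%; inactive means maximum activity change above -50%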; further: on the % scale 0 is the no-effect control and ±100 the full control effect
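U2OS cells were transduced with wild-type KCNH2 virus (2.03 x 10^8 / mL) for 4 h at room temperature, then cultured overnight at 37 C. Thallium flux was read with FluxOr dye. Rate constants were normalized to DMSO controls.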
Starred values were filed as active, the others as inactive; ? = inconclusive; · = no result shown. Unless noted, the call rests on the fitted dose curve.

SMILES	Mm-Cpn inhibitor	KCNH2 3.1 block	Rango dissoc inh	CCT chaperon mod	Rango complex inh	KCNH2 WT inh
Cc1ccccc1C(=O)Nc1nnc(SCC(=O)NCc2ccco2)s1	-16%	-6	5%	2	3%	6
Cc1ccc(-c2ccnc(-c3ccc(O)cc3)n2)cc1	0%	-7	11%	-38*	2%	-4
CC(=O)N1CCN(c2ccc(NCc3ccc(-c4cccc(Cl)c4)o3)cc2)CC1	-1%	·	12µM*	·	?	·
CC1(C)OC2CC3C4CC(F)C5=CC(=O)C=CC5(C)C4(F)C(O)CC3(C)C2(C(=O)CO)O1 (centres undefined)	1%	13	-19%	1	0%	-2
COc1ccccc1CNC(=O)C(C)NS(=O)(=O)c1ccc(Br)cc1 (centres undefined)	1%	-3	-13%	-2	3%	1
CCOC(=O)c1nnn(CC(=O)N2N=C(c3ccc(Cl)cc3)CC2c2ccc(OC)cc2)c1C(=O)OCC (centres undefined)	0%	?	17%	-1	-3%	-76*
CCOC(=O)C1=NNC2(c3ccc(Cl)cc3)C(=O)N(c3ccc(C)cc3)C(=O)C12 (centres undefined)	0%	-45	-11%	-1	0%	3
COc1ccc(N2C(=O)c3ccc(C(=O)OC(C)C)cc3C2=O)cc1	-2%	9	-9%	3	?	-10
CCS(=O)(=O)N1Cc2ccccc2CC1C(=O)N(C)CC(=O)Nc1ccc(F)c(F)c1F (centres undefined)	1%	-4	-7%	-1	-3%	-11
COC(=O)c1cc(COC(=O)CNC(=O)c2ccc(Br)cc2)oc1C	-4%	5	-1%	-1	6%	-8
O=C(NCc1cccs1)c1ccc(Cl)c(S(=O)(=O)N2CCOCC2)c1	·	-3	·	1	·	4
CCOC(=O)c1ccc(NC(=O)CN2CCN(Cc3ccccc3)CC2)cc1	3%	4	10%	-86*	12%	22
C#CCSc1nnc(-c2ccc(OC)cc2)o1	0%	-1	4%	0	0%	-5
Cc1nc(N2CCOCC2)nc(OC(C)C)c1[N+](=O)[O-]	-1%	21	0%	-1	0%	-3
O=C1OCCN1CCNCc1cn(-c2ccc(F)cc2)nc1-c1ccccc1Cl	2%	-7	1%	1	3%	-150*
O=C(CCCN1C(=O)C(c2ccccc2)Oc2cccnc21)NCc1ccccc1Cl (centres undefined)	-2%	3	-10%	1	-3%	-2
O=C(CNC(=O)c1ccncc1)N/N=C/c1cc(Br)ccc1O	-1%	·	-1%	-1	9%	4
CCCNC(=O)c1ccc(N2CCC3(CC2)CC(c2ccccc2)=NO3)c(NC(=O)Cc2ccc(F)cc2)c1	1%	-77*	8%	-1	1%	?
CCC(=O)NNC(=O)CCC(=O)Nc1ccc(C)cc1C	1%	9	2%	1	1%	-6
COc1ccc(N2CCN(C(=O)c3ccc(Br)o3)CC2)cc1	-2%	-10	22%	4	-4%	-13
COc1ccc(S(=O)(=O)N2CCCCC2)cc1NC(=O)Cc1cccs1	-1%	-76*	5%	-2	1%	-6
COc1ccccc1C(=O)N1CCc2ccccc21	0%	-73*	19%	0	2%	-10
CC(C)(C)NC(=O)CN(C(=O)CCC(=O)Nc1nccs1)c1ccc(F)c(Cl)c1	0%	-11	15%	-2	0%	-34
Cc1c(C(=O)NCc2ccccc2C(F)(F)F)sc(=O)n1Cc1ccc(S(=O)(=O)N(C)C)cc1	·	·	·	0	·	·
CC(=O)c1ccc(S(=O)(=O)N2CCCC(N(C)CCc3ccccc3)C2)cc1 (centres undefined)	-1%	-94*	-25%	1	-3%	?
SMILES	Mm-Cpn inhibitor	KCNH2 3.1 block	Rango dissoc inh	CCT chaperon mod	Rango complex inh	KCNH2 WT inh
COc1ccc(CCN(C)C2CCCN(S(=O)(=O)c3ccc(C)cc3)C2)cc1OC (centres undefined)	1%	-83*	12%	-4	0%	-31
CC(NC(=O)c1cccnc1)C(c1cccs1)N1CCN(C)CC1 (centres undefined)	0%	-6	-12%	1	3%	3
C#Cc1ccc([C@H]2C=C(C(=O)NCc3ccccc3)O[C@@H](OCC)[C@@H]2CCCO)cc1	·	-26	-18%	-68*	0%	8
CCOC(=O)CNC(=O)Nc1cccc(Cl)c1C	-1%	-2	-10%	1	8%	0
Cc1ccc(/C(O)=C2\C(=O)C(=O)N(CC(C)O)C2c2ccc(N(C)C)cc2)cc1 (centres undefined)	-2%	-5	-7%	-1	?	-123*
CC(=O)NCCC(=O)Nc1cc(S(=O)(=O)N2CCOCC2)ccc1Oc1ccccc1	0%	-2	3%	0	0%	-74*
O=C(Nc1ccc(F)cc1)Nc1ccc(N2CCCC2)c(S(=O)(=O)Nc2ccccc2Cl)c1	-1%	-114*	2%	0	1%	-8
CCOc1ccc(C(=O)Nc2cc(-c3nc4ccccc4[nH]3)ccc2Cl)cc1[N+](=O)[O-]	0%	-70*	0%	-3	-1%	-27
O=C(Cn1c(=O)cnc2ccccc21)Nc1ccccc1N1CCOCC1	-1%	1	2%	3	-2%	7
COC(=O)C(CCCCNC(=O)c1ccc([N+](=O)[O-])cc1)NC(=O)c1ccc([N+](=O)[O-])cc1 (centres undefined)	1%	-93*	4%	-1	2%	?
Cc1cccc(NC(=O)CN2CCN(C(=O)c3cccc(-n4cnnn4)c3)CC2)c1C	-1%	-7	1%	-1	-1%	26
Cc1onc(-c2ccccc2)c1C(=O)N1CCN(c2ncccc2C(F)(F)F)CC1	-3%	-4	12%	-2	2%	-7
COCCc1ccc(OC2(C)CCN(Cc3cccn3-c3nccs3)C2)cc1 (centres undefined)	·	·	·	1	·	·
CC(OC(=O)CCN1C(=O)c2cccc([N+](=O)[O-])c2C1=O)C(=O)Nc1cc(Cl)cc(Cl)c1 (centres undefined)	4%	-4	-4%	-1	0%	-9
Cc1ccc(CCNC(=O)Cn2cccc2)cc1	-3%	-3	14%	0	-1%	0
COc1ccc(NC(=O)CSc2nc3ccc(Nc4nc(N5CCOCC5)nc(N5CCOCC5)n4)cc3s2)cc1	-4%	-23	0%	-75*	1%	-2
Nc1ccc(/C=C/c2ccc3ncccc3c2)cc1	-1%	6	?	1	?	-17
COC(=O)c1c(-c2ccc(SC)cc2)sc2ccccc12	?	7	16%	1	2%	-8
